Measured potencies and affinities stand elsewhere. Activity calls are given as the source filed them.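 The calls were made as follows: active = signal-lowering compounds whose fitted half-maximal concentration is at or below twice the top tested dose in every run; inconclusive = runs disagree, flat 30 to 70% inhibition, or poor curve fit; inactive = the rest.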
Biological target: Protein S100-A4 (Homo sapiens) (UniProt P26447)
Test: S100A4-myosin IIA binding inhibitor potency, dose response, biochemical, fluorescence polarization, cherry-picked hits (AID 687001);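 also: 0% = DMSO neutral control wells and -100% = TFP positive control wells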
Settings: FP, S100A4/TAMRA-myosin IIA peptide binding; series mostly up to 11 µM; activity change, negative = inhibition: at the top concentration

Protein S100-A4 (Homo sapiens), sequence (P26447 whole entry, looked up): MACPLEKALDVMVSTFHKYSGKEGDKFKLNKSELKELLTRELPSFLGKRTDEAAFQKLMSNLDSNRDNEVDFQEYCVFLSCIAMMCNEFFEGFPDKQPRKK

| SMILES | activity change, negative = inhibition |
| --- | --- |
| Cc1ccc(CN2C(=O)CSc3ccc(C(=O)NC4CC4)cc32)cc1 | -4.95% (inactive) |
| Cc1ccc(CNc2cnccn2)s1 | 1.38% (inactive) |
| CCc1cccc(C)c1NC(=O)COC(=O)C1CC(=O)N(CCc2ccc(OC)c(OC)c2)C1 (stereo not drawn) | -4.85% (inactive) |
